# Measurements from PubChem BioAssay (NCATS).
# Values without a mark were called inactive. Unless noted, calls follow the shape of the dose curve; as a rule, active = well fitted curve in either direction with a large enough effect (not every such curve was filed as active); inconclusive = small, poorly fitted or top-dose-only effect, or another doubt; inactive = flat fitted curve, though single readings scatter. Records with an inconclusive call do not appear.
# Molecular target: Lysosomal acid glucosylceramidase (Homo sapiens) (UniProt P04062)
# Sequence (P04062 whole entry, looked up): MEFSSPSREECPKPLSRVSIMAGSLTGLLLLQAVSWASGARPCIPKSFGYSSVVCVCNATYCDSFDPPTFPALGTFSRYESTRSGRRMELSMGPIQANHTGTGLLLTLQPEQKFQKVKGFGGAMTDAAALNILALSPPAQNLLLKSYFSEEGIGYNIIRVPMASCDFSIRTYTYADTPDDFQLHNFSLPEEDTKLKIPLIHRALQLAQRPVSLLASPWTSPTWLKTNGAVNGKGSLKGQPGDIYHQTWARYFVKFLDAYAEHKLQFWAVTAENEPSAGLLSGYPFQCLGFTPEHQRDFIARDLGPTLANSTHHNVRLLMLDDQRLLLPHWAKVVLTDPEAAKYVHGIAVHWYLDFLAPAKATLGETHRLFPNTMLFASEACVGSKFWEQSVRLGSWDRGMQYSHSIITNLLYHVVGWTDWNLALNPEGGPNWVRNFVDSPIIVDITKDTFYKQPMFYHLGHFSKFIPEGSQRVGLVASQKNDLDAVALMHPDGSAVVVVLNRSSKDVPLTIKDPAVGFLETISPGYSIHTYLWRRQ
# Test: Glucocerebrosidase-p2 (AID 348; in the data active = potency below about 10 µM; also: potency is read from the fitted curve at half-maximal effect)
# Conditions: purified GBA, blue fluorogenic substrate, 40 min
# Summary of the method: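 Normal human glucocerebrosidase (0.2 nM) with blue fluorogenic substrate (80 uM final) in citrate/phosphate pH 5.9 with 10mM sodium taurocholate, 0.01% tween-20; 40 min RT, NaOH/glycine stop; fluorescence Ex 365/Em 440; AC50 from a titration from 0.6 nM upwards.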
row,SMILES,Potency [µM]
1,O=S(=O)(O)CCCc1cccc2ccccc12,> 11.4
2,CC(C)(Oc1ccc(-c2cccc3ccccc23)cc1)C(=O)O,> 11.4
3,O=[N+]([O-])c1cc(Cc2cc([N+](=O)[O-])c3cccnc3c2O)c(O)c2ncccc12,> 11.4
4,O[C@@H](COc1cccc2ccccc12)CN1CCOCC1,> 11.4
5,FC(F)(F)c1nc(SCc2ccc(Cl)cc2)n[nH]1,> 11.4
6,O=C1c2ccccc2-c2ccc(NC(=O)[C@H]3CCCC[C@@H]3C(=O)O)cc21,> 11.4
7,CCOC(=O)C1=C(C)NC(=O)N[C@@H]1c1coc2cc(C)cc(C)c2c1=O,> 11.4
8,OCCCSCCO,> 11.4
9,CC1=N[C@@](C)(COC(=O)[C@]2(C)N[C@](C)(CO)CO2)COC1=O,> 11.4
10,NCC[C@H](N)C(=O)O,> 11.4
11,O=S(=O)(c1ccccc1)N1CN2CN(C1)CN(S(=O)(=O)c1ccccc1)C2,> 11.4
12,NC(=O)Nc1n[nH]c(-c2ccccc2)n1,> 11.4
13,C[C@@]1(C(=O)O)CCC[C@@H]1C(=O)O,> 11.4
14,CCOC(=O)C(C)(C)[C@H](O)C(C)C,> 11.4
15,N=C(N)[C@H](N=Nc1ccccc1)C(N)=O,> 11.4
16,O=C(Cn1ccc(=O)[nH]c1=O)Nc1ccc(C(=O)O)c(O)c1,> 11.4
17,N[C@@H](Cc1c[nH]c2ccc([N+](=O)[O-])cc12)C(=O)O,> 11.4
18,Nc1nc(-c2cccc([N+](=O)[O-])c2)cc(-c2cc(-c3cccc([N+](=O)[O-])c3)nc(N)n2)n1,> 11.4
19,O=C(O)CC[C@@]1(c2ccccc2)NC(=O)NC1=O,> 11.4
20,NS(=O)(=O)c1ccc(N=Nc2ccc(O)c(C(=O)O)c2)cc1,> 11.4

row,SMILES,Potency [µM]
1,N=C(N)SCCSC(=N)N,> 11.4
2,Cc1c(C(=O)O)nc(/C=C\C(=O)O)[nH]c1=O,> 11.4
3,O=C(Nc1ccc2ncccc2c1)Nc1ccc2ncccc2c1,> 11.4
4,Cc1ccc(S(=O)(=O)Oc2cc(S(=O)(=O)O)cc3cc(S(=O)(=O)O)cc(N)c23)cc1,> 11.4
5,COc1ccc(NC(=S)Nc2ccccc2)cc1,> 11.4
6,Cn1cnc([N+](=O)[O-])c1Sc1nc(N)nc2c1ncn2Cc1ccccc1,> 11.4
7,N=C(N)SCc1cc(Cl)cc(Cl)c1O,> 11.4
8,C[C@@](N)(/C=C\c1ccccc1)C(=O)O,> 11.4
9,O=C(O)C1(Nc2ccc(Cl)cc2)CCCC1,> 11.4
10,NS(=O)(=O)c1ccc(N=C2C(=O)Nc3ccccc32)cc1,> 11.4
11,COCCn1c(=O)c(-c2cc(F)cc(F)c2)nc2cnc(Oc3ccccc3)nc21,> 11.4
12,O=C(O)C(Sc1ccc(Cl)cc1)Sc1ccc(Cl)cc1,> 11.4
13,N=c1nc(N)nc(N)n1-c1ccc(S(N)(=O)=O)cc1,> 11.4
14,CN(C)Cc1ccc(O)c(CN(C)C)n1,> 11.4
15,COC(=O)[C@]1(C)CCC(c2ccc(C)cc2)=C(CC(=O)O)C1,> 11.4
16,Cc1cc(CN2CCCCC2)c(O)c(CN2CCCCC2)c1,> 11.4
17,CCO[P@]1(=O)OC[C@@H]2O[C@H](n3cnc4c(N)ncnc43)[C@H](O)[C@@H]2O1,> 11.4
18,O=C(NCCO)c1ccc(Cl)cc1,> 11.4
19,C/C(=N/S(=O)(=O)c1ccc(Cl)c(Cl)c1)OCC(C)(C)C,> 11.4

# Test system: not listed separately
# Test: AP1 Signaling Pathway (AID 357);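 also: ME-180 reporter cells stimulated with EGF at its EC50 level; % is scaled to controls: 0 for no effect and ±100 for the full control effect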
# Conditions: ME-180 (cervical carcinoma) AP-1-bla reporter, EGF-induced, beta-lactamase ratio, 5 h; at 7.69 µM (top of the series) unless noted
# Summary of the method: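 Read-out was the 460nm/530nm emission ratio (excitation 405nm) after CCF4 loading for 2.5 hours at room temperature. Cells carried an AP-1-driven beta-lactamase reporter, were stimulated with EC50 EGF plus compound for 5 hours, and AC50 values came from titrations.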
row,SMILES,"activity change, negative = inhibition [%]"
1,O=S(=O)(O)CCCc1cccc2ccccc12,3.46
2,CC(C)(Oc1ccc(-c2cccc3ccccc23)cc1)C(=O)O,2.76
3,O=[N+]([O-])c1cc(Cc2cc([N+](=O)[O-])c3cccnc3c2O)c(O)c2ncccc12,18.2
4,O[C@@H](COc1cccc2ccccc12)CN1CCOCC1,3.83
5,FC(F)(F)c1nc(SCc2ccc(Cl)cc2)n[nH]1,1.59
6,O=C1c2ccccc2-c2ccc(NC(=O)[C@H]3CCCC[C@@H]3C(=O)O)cc21,9.83
7,CCOC(=O)C1=C(C)NC(=O)N[C@@H]1c1coc2cc(C)cc(C)c2c1=O,-13.4
8,OCCCSCCO,5.52
9,CC1=N[C@@](C)(COC(=O)[C@]2(C)N[C@](C)(CO)CO2)COC1=O,0.84
10,NCC[C@H](N)C(=O)O,-2.63
11,O=S(=O)(c1ccccc1)N1CN2CN(C1)CN(S(=O)(=O)c1ccccc1)C2,-16.9
12,NC(=O)Nc1n[nH]c(-c2ccccc2)n1,4.22
13,C[C@@]1(C(=O)O)CCC[C@@H]1C(=O)O,8.46
14,CCOC(=O)C(C)(C)[C@H](O)C(C)C,-4.38
15,N=C(N)[C@H](N=Nc1ccccc1)C(N)=O,20.5
16,O=C(Cn1ccc(=O)[nH]c1=O)Nc1ccc(C(=O)O)c(O)c1,13.2
17,N[C@@H](Cc1c[nH]c2ccc([N+](=O)[O-])cc12)C(=O)O,-1.05
18,Nc1nc(-c2cccc([N+](=O)[O-])c2)cc(-c2cc(-c3cccc([N+](=O)[O-])c3)nc(N)n2)n1,-0.341
19,O=C(O)CC[C@@]1(c2ccccc2)NC(=O)NC1=O,3.07
20,NS(=O)(=O)c1ccc(N=Nc2ccc(O)c(C(=O)O)c2)cc1,-0.844

row,SMILES,"activity change, negative = inhibition [%]"
1,N=C(N)SCCSC(=N)N,5.54
2,Cc1c(C(=O)O)nc(/C=C\C(=O)O)[nH]c1=O,11.1
3,O=C(Nc1ccc2ncccc2c1)Nc1ccc2ncccc2c1,-16.2
4,Cc1ccc(S(=O)(=O)Oc2cc(S(=O)(=O)O)cc3cc(S(=O)(=O)O)cc(N)c23)cc1,8.2
5,COc1ccc(NC(=S)Nc2ccccc2)cc1,0.508
6,Cn1cnc([N+](=O)[O-])c1Sc1nc(N)nc2c1ncn2Cc1ccccc1,0.181
7,N=C(N)SCc1cc(Cl)cc(Cl)c1O,3.73
8,C[C@@](N)(/C=C\c1ccccc1)C(=O)O,-1.95
9,O=C(O)C1(Nc2ccc(Cl)cc2)CCCC1,-1.27
10,NS(=O)(=O)c1ccc(N=C2C(=O)Nc3ccccc32)cc1,-4.71
11,COCCn1c(=O)c(-c2cc(F)cc(F)c2)nc2cnc(Oc3ccccc3)nc21,0.911
12,O=C(O)C(Sc1ccc(Cl)cc1)Sc1ccc(Cl)cc1,0.225
13,N=c1nc(N)nc(N)n1-c1ccc(S(N)(=O)=O)cc1,4.82
14,CN(C)Cc1ccc(O)c(CN(C)C)n1,1.16
15,COC(=O)[C@]1(C)CCC(c2ccc(C)cc2)=C(CC(=O)O)C1,-2.42
16,Cc1cc(CN2CCCCC2)c(O)c(CN2CCCCC2)c1,25.8
17,CCO[P@]1(=O)OC[C@@H]2O[C@H](n3cnc4c(N)ncnc43)[C@H](O)[C@@H]2O1,-10.8
18,O=C(NCCO)c1ccc(Cl)cc1,-0.923
19,C/C(=N/S(=O)(=O)c1ccc(Cl)c(Cl)c1)OCC(C)(C)C,2.66
